Screens deposited in PubChem BioAssay by several laboratories.
rCAG RNA binder: binders of r(CAG) RNA repeats, primary screen, biochemical, fluorescence; AID 651821, 2012; r(CAG) RNA repeat, TO-PRO-1 dye displacement fluorescence; inhibition, % at 3 µM; actives 1.3% (n = 370,000);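 active means inhibition above the plate cutoff, the mean of all test compounds on that plate plus 3 SD, cut at about 35% in these data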;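 further: 0% = DMSO alone and 100% = 100 µM mitoxantrone as full dye displacement; higher means more dye released from RNA so lower well fluorescence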
LANA-H2B inh: blockers of LANA interaction with H2A/H2B – biochemical, FP readout, HTS, primary screen | Protein LANA1 (Human herpesvirus 8 type P (isolate GK18)), Q9QR71 | cell-free LANA-H2A/H2B peptide, fluorescence polarization | inhibition, % (no concentration beside the values) | actives 0.6% (n = 320,000); in the data active means inhibition mostly above about 10%, no sharp cut-off; inactive means mostly below about 6.7%
ABHD5-PLIN5 inh: ABHD5-PLIN5 interaction inhibitors, primary screen, cell lysate, split luciferase complementation, luminescence; actives 0.78% (n = 360,000); Split G. princeps luciferase complementation, 4 h; inhibition, % at 4 µM; Perilipin-5 (Homo sapiens) + 1-acylglycerol-3-phosphate O-acyltransferase ABHD5 (Homo …; AID 602281, 2012;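 active means inhibition above the mean inhibition across every tested compound plus 3 SD, cut at about 22% in these data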;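 further: 0% = DMSO only wells and the 100% control is not disclosed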
Rtt109 HAT inh: inhibitors of C. albicans Rtt109/Vps75 HAT, primary screen, biochemical, ThioGlo CoA-SH fluorescence, plate reader; AID 540336, 2011; inhibition, % at 34.9 µM; Histone acetyltransferase RTT109 (Candida albicans (strain SC5314 / ATCC MYA-2876)), …; purified Rtt109/Vps75, 4 h; actives 0.16% (n = 330,000);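 active means inhibition of at least 50% in every replicate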
Target sequence (Q5AAJ8 whole entry, looked up): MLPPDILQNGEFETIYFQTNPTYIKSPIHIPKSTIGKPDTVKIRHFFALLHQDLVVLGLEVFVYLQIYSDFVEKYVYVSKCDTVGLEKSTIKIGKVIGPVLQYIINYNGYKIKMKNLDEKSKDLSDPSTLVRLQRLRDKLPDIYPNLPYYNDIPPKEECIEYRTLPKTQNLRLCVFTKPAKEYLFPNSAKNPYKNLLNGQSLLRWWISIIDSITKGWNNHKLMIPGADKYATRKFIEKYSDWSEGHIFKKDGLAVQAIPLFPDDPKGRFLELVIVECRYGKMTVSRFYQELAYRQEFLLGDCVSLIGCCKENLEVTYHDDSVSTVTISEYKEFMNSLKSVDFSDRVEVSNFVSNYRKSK
ALR H2O2 inh: inhibitors of human ALR sulfhydryl oxidase, primary screen, biochemical, H2O2 detection, HRP-luminol luminescence, single point; FAD-linked sulfhydryl oxidase ALR (Homo sapiens), P55789; purified ALR, DTT oxidation; inhibition, % (no concentration beside the values); actives 3.8% (n = 290,000); AID 485317, 2010;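 active means mean replicate inhibition above about 79%, with every replicate also reaching it, limit read from the data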
Target sequence (P55789 whole entry, looked up): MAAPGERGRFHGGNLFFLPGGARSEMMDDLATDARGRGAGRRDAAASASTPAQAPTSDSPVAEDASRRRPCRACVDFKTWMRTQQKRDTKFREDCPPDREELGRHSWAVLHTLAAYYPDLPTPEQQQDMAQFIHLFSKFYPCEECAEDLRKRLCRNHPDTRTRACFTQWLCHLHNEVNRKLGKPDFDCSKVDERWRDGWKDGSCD
PRMT1 inh: PRMT1 methyltransferase inhibitors, primary screen, biochemical, fluorescence polarization; inhibition, % at 2.79 µM; actives 1.3% (n = 370,000); AID 652257, 2013; Protein arginine N-methyltransferase 1 (Homo sapiens), Q99873; recombinant PRMT1, activity-based probe fluorescence polarization;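 active means inhibition above about 21% made by adding two undisclosed values, limit read from the data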
* hit, by the source's call; . = no result shown. Shown are actives, neighbours in structure and some others; about 5.9% of the full set was active somewhere.

SMILES	rCAG RNA binder	LANA-H2B inh	ABHD5-PLIN5 inh	Rtt109 HAT inh	ALR H2O2 inh	PRMT1 inh
CCOc1cc(/C=C(\C#N)c2[nH]nc(N)c2C#N)ccc1O	19.2	5.3	-1.6	-9.9	99.2*	-3.0
CC(C)(C)n1cnc2cc(NCc3ccccc3O)ccc21	-5.8	2.4	-4.7	-7.2	98.9*	-2.6
C[C@@H]1O[C@@H](O[C@H]2[C@H](O)[C@@H](O)[C@H](Oc3c(-c4ccc(O)c(O)c4)oc4cc(O)cc(O)c4c3=O)O[C@@H]2CO)[C@H](O)[C@H](O)[C@H]1O	2.1	6.0	3.5	0.5	96.1*	10.6
CC1Cc2ccccc2N1S(=O)(=O)c1cccc(C(=O)N2Cc3ccccc3CC2C(N)=O)c1 (stereo not given)	7.7	-0.8	-4.0	9.8	-0.1	-0.5
COc1ccc(-c2nc3c(Cl)cc(C(F)(F)F)cn3c2Cc2ccc(C)cc2)cc1OC	13.0	.	-8.7	.	.	2.8
O=C(CS(=O)(=O)c1ccccc1)Nc1ccc(S(=O)(=O)Nc2ncccn2)cc1	-0.6	-6.3	1.0	-10.1	-14.7	3.8
CCOc1ccccc1N1C(=O)CC(Nc2ccc(N3CCOCC3)cc2)C1=O (stereo not given)	13.3	12.8	-14.1	8.2	98.3*	5.4
CCCCN1C2=NCCCN2c2ccccc21	-3.0	-2.8	-2.6	2.7	0.4	-4.1
COc1ccc(Nc2cc(C)c3ccc(O)cc3n2)cc1	4.6	-2.5	-2.4	7.2	98.7*	0.5
CCN(c1ccc(NC(=O)CCNC(=O)c2ccco2)cc1)C(C)C	-10.3	-4.5	1.9	2.2	98.8*	-5.4
C=CCn1c(COc2ccc(Cl)cc2)nnc1SCC(=O)c1ccccc1	0.3	.	.	.	.	-1.6
COc1ccccc1NC(=O)c1c([N+](=O)[O-])cnn1C	2.5	15.3*	0.6	1.4	-30.3	-6.6
O=C1NC[C@@H](CCCCN2C[C@H](Cc3ccccc3)N(CC3CCCCC3)C(=O)C2=O)N(CCc2ccccc2)C1=O	-0.2	.	0.4	.	.	1.6
COc1ccccc1-c1nnc(SCC(=O)Nc2ccc3[nH]c(=O)[nH]c3c2)n1N	1.9	-1.9	-4.7	0.6	98.5*	2.4
CCN1CCN(c2ccc(N=Cc3ccccc3O)cc2)CC1	-3.3	-3.1	-3.8	-1.2	97.6*	-0.2
Oc1ccc(/C=N/N2CCCCC2)c(O)c1O	14.6	1.9	-10.3	3.8	64.5	23.5*
O=C(N/N=C/c1ccc(O)cc1)c1ccncc1	0.4	0.8	6.5	-5.1	98.8*	-4.4
CCCc1ccc(OCC(=O)Nc2cc(S(=O)(=O)CC)ccc2O)cc1	35.5*	10.3	3.9	15.7	1.3	-2.5
CC(=O)N1CCN(c2ncnc3sc(-c4ccccc4)cc23)CC1	-4.2	-0.9	4.9	-19.8	.	-5.9
COC(=O)[C@]12C[C@H](CC(=O)NCCCN3CCCC3=O)C(=O)N(Cc3ccc(Cl)cc3Cl)C1=C[C@H](C1CCCC1)O[C@@H]2C	8.5	.	.	.	.	3.8
Cc1cnc(C(=O)Nc2c(-c3ccccc3)[nH][nH]c2=O)cn1	1.8	.	-38.0	.	.	10.8
O=C(O)CSc1nnc(-c2ccc(Cl)cc2)n1-c1ccccc1	2.2	4.4	0.6	3.0	85.5*	0.3
CCOC(=O)N1CCN(C(=O)C[C@H]2C[C@@]3(C(=O)OC)C(=C[C@H](C4CCCC4)O[C@@H]3C)N(Cc3ccco3)C2=O)CC1	1.2	.	.	.	.	4.7
CCOC(=O)Nc1ccc2nc(-c3cscn3)[nH]c2c1	2.6	.	6.0	.	.	4.0
COc1ccc(OC)c(/C=N/c2oc(-c3ccco3)c(-c3ccco3)c2C#N)c1	12.1	3.0	9.8	0.5	98.1*	9.7
SMILES	rCAG RNA binder	LANA-H2B inh	ABHD5-PLIN5 inh	Rtt109 HAT inh	ALR H2O2 inh	PRMT1 inh
O=C(C(=O)N1CCN(C(=O)c2cc(C(F)(F)F)cc(C(F)(F)F)c2)CC1)c1cccc(C(F)(F)F)c1	0.1	.	.	.	.	1.1
Cc1nc2sc(C(c3ccco3)N3CCN(c4ccccc4F)CC3)c(O)n2n1 (stereo not given)	-3.1	8.0	-3.2	-2.5	1.8	1.8
CC(=O)C1=C(c2ccccc2)NC(=S)NC1c1ccc(O)c(O)c1 (stereo not given)	2.2	0.8	1.3	-3.2	99.4*	2.9
Cc1nnc(NC(=O)CSc2nnc(CNC(=O)c3ccc(S(=O)(=O)N(C)C)cc3)o2)s1	7.3	1.4	-8.6	-5.8	0.1	-3.0
COc1ccc(NC(=O)C2(C)Cc3c(-c4cccc(NC(C)=O)c4)ccnc3O2)cn1 (stereo not given)	-0.2	.	4.0	.	.	10.8
O=C(/C=C/c1ccco1)NCC1OCCc2ccccc21 (stereo not given)	12.5	-5.9	20.4	46.3	98.1*	18.1
Cc1cc(O)c(C(C[N+](=O)[O-])c2ccc(Cl)cc2Cl)c(=O)o1 (stereo not given)	.	-9.5	-3.0	55.8*	7.5	.
COc1ccc(N=Cc2c(O)[nH]c3ccccc23)cc1	4.9	-2.3	1.3	-1.1	46.2	3.4
COC(=O)[C@]12C[C@H](CC(=O)N3CCC(c4ccccc4)CC3)C(=O)N(Cc3ccc(Cl)cc3Cl)C1=C[C@H](C1CCCC1)O[C@@H]2C	8.6	.	.	.	.	3.5
CCN(CC)CCC(=O)N1c2ccccc2Sc2ccc(Cl)cc21	-0.4	-2.6	2.9	17.4	64.0	-0.6
FC(F)(F)c1cccc(N2CCN(Cc3cccnc3)CC2)c1	-5.3	-0.2	6.0	4.9	12.8	0.8
O=C(NCCO)/C(=C\c1cccc([N+](=O)[O-])c1)NC(=O)c1cccs1	1.7	.	-1.3	.	.	3.0
O=C(OC12CCCN(C1)/C(=C/c1ccccc1)C2)C1CCCCC1 (stereo not given)	3.6	.	.	.	.	2.0
CC(C)(C)c1ccc(C(=O)N2CCC2(C)C(=O)Nc2cccc3ncccc23)cc1 (stereo not given)	0.9	.	-0.3	.	.	-1.9
O=C1CNC(=O)/C(=C/c2ccco2)N1	-2.7	-2.7	-1.7	9.4	3.1	23.0*
Cc1ccc(NC(=O)c2cc3ccccc3cc2O)cc1	27.6	5.6	-6.3	-1.1	.	-2.0
Cc1cc(C(=O)Nc2ccc(Cl)c(Cl)c2)n(-c2ccccc2)n1	1.1	.	.	.	.	-0.7
COc1ccc(C2c3[nH]c4ccccc4c3C[C@H]3C(=O)N(C)CC(=O)N23)cc1OC (stereo not given in full)	1.9	-0.6	1.8	2.3	97.8*	4.6
O=C(O)c1ccc(N/N=C/C2=Cc3ccccc3OC2)cc1	16.5	3.0	5.5	27.5	98.5*	5.0
CC(=O)Nc1ccc(OCC(O)CN2CCN(c3cccc(Cl)c3)CC2)cc1 (stereo not given)	-4.5	-4.5	1.0	.	98.8*	0.9
O=C1CCC[C@H]2C[C@H](NCc3ccco3)CC[C@]23CCCN13	.	.	.	.	.	-2.0
COc1cccc(-c2nc(CS(=O)(=O)CC(=O)Nc3ccccc3Br)c(C)o2)c1	0.2	0.6	-4.5	-2.6	93.7*	0.6
CNc1sc(C(=O)c2ccc(F)cc2)c(N)c1-c1nc2ccccc2s1	19.4	0.2	2.2	-1.0	90.7*	1.8
CCOC(=O)Cn1c(=N)n(CCOc2ccc(OC)cc2)c2ccccc21	.	1.8	2.5	4.9	-10.2	.
